Where a name gives a salt, the structure may show the parent alone. ± gives the standard deviation of the averaged measurements. The full ranking holds about 1,900 compounds; the median of “normalised cell viability (NPI; 0 = phenylarsine oxide control, 1 = DMSO control)” is about 1, and the lowest 2% start at about 0.039. The entries come from a sample that favours the lowest values as a whole.
Tested on: NCI-H1944
Assay: normalised cell viability (NPI; 0 = phenylarsine oxide control, 1 = DMSO control) (fraction of DMSO control); NCI-H1944 is a non-small cell lung cancer line; higher = more viable cells (less compound toxicity)
Settings: 6 days
[1] = glucocorticoid arm: hydrocortisone 2.75 uM co-treatment, compound 1 µM
[2] = glucocorticoid arm: hydrocortisone 2.75 uM co-treatment, compound 5 µM
[3] = glucocorticoid arm: hydrocortisone 2.75 uM pre-treated 2 days and continued, compound 1 µM
[4] = glucocorticoid arm: hydrocortisone 2.75 uM pre-treated 2 days and continued, compound 5 µM
[5] = glucocorticoid arm: vehicle, compound 1 µM
[6] = glucocorticoid arm: vehicle, compound 5 µM
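Also: CTB read-out in 384-well plates, triplicate wells, NPI normalised per plate against 1 µM phenylarsine oxide (0) and 0.1% DMSO (1) controls.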

## O=C(c1ccc(Nc2nccc(-c3cc4ccccc4s3)n2)cc1)N1CCC(N2CCCC2)CC1 [IKK-16 (IKK Inhibitor VII)]
[1]
  normalised cell viability: 0.901 ± 0.0072
[2]
  normalised cell viability: 0.626 ± 0.03
[3]
  normalised cell viability: 0.913 ± 0.015
[4]
  normalised cell viability: 0.837 ± 0.021
[5]
  normalised cell viability: 0.9453 ± 0.0065
[6]
  normalised cell viability: 0.0503 ± 0.008

## CNCC[C@H](Oc1cccc2ccccc12)c1cccs1 [Duloxetine HCl]
[1]
  normalised cell viability: 0.9993 ± 0.0011
[2]
  normalised cell viability: 0.9847 ± 0.0032
[3]
  normalised cell viability: 1.01 ± 0.018
[4]
  normalised cell viability: 0.98 ± 0.015
[5]
  normalised cell viability: 0.999 ± 0.0095
[6]
  normalised cell viability: 0.9923 ± 0.0083

## C[n+]1cc2c3c(ccc2c2ccc4cc5c(cc4c21)OCO5)OCO3 [Sanguinarine chloride]
[1]
  normalised cell viability: 1.04 ± 0.011
[2]
  normalised cell viability: -0.0014 ± 0.001
[3]
  normalised cell viability: 0.903 ± 0.2
[4]
  normalised cell viability: -0.00109 ± 0.00052
[5]
  normalised cell viability: 0.983 ± 0.037
[6]
  normalised cell viability: -0.000203 ± 0.00043

## Cc1ccccc1CNc1ncnc2c1ncn2[C@@H]1O[C@H](CO)[C@@H](O)[C@H]1O [Metrifudil]
[1]
  normalised cell viability: 1.01 ± 0.011
[2]
  normalised cell viability: 1.03 ± 0.017
[3]
  normalised cell viability: 1.02
[4]
  normalised cell viability: 1.04 ± 0.071
[5]
  normalised cell viability: 0.996 ± 0.004
[6]
  normalised cell viability: 1.001 ± 0.0085

## O=C(O)C1CCNCC1 [Isonipecotic acid]
[1]
  normalised cell viability: 1.003 ± 0.0058
[2]
  normalised cell viability: 1.02 ± 0.017
[3]
  normalised cell viability: 1.01 ± 0.018
[4]
  normalised cell viability: 1.04 ± 0.07
[5]
  normalised cell viability: 0.9937 ± 0.0015
[6]
  normalised cell viability: 1.001 ± 0.0078

## Cc1ccccc1/C=C/C1=NCCN1 [Metrazoline oxalate]
[1]
  normalised cell viability: 0.9993 ± 0.0011
[2]
  normalised cell viability: 1.002 ± 0.0072
[3]
  normalised cell viability: 1.01
[4]
  normalised cell viability: 0.987 ± 0.017
[5]
  normalised cell viability: 0.995 ± 0.007
[6]
  normalised cell viability: 1.002 ± 0.0076

## CN(N=O)C(=O)N[C@@H]1[C@@H](O)[C@H](O)[C@@H](CO)O[C@@H]1O [Streptozocin]
[1]
  normalised cell viability: 1 ± 0.014
[2]
  normalised cell viability: 1.03 ± 0.015
[3]
  normalised cell viability: 1.001 ± 0.0081
[4]
  normalised cell viability: 1.04 ± 0.01
[5]
  normalised cell viability: 0.9943 ± 0.0051
[6]
  normalised cell viability: 1

## CC(C)[C@H]1c2ccc(F)cc2CC[C@@]1(CCN(C)CCCc1nc2ccccc2[nH]1)OC(=O)C1CC1
[1]
  normalised cell viability: 0.9943 ± 0.0051
[2]
  normalised cell viability: -0.000718 ± 0.00075
[3]
  normalised cell viability: 1.013 ± 0.0058
[4]
  normalised cell viability: 1.08 ± 0.035
[5]
  normalised cell viability: 0.989 ± 0.0095
[6]
  normalised cell viability: -6.33e-05 ± 0.0017

## COCC(=O)O[C@]1(CCN(C)CCCc2nc3ccccc3[nH]2)CCc2cc(F)ccc2[C@@H]1C(C)C [Mibefradil dihydrochloride]
[1]
  normalised cell viability: 0.977 ± 0.011
[2]
  normalised cell viability: 0.0303 ± 0.012
[3]
  normalised cell viability: 1 ± 0.015
[4]
  normalised cell viability: 0.827 ± 0.24
[5]
  normalised cell viability: 0.9887 ± 0.0031
[6]
  normalised cell viability: 0.00844 ± 0.014

## CCOc1ccc(Cc2cc([C@@H]3O[C@H](CO)[C@@H](O)[C@H](O)[C@H]3O)ccc2Cl)cc1 [Dapagliflozin]
[1]
  normalised cell viability: 1.01 ± 0.016
[2]
  normalised cell viability: 1.02 ± 0.026
[3]
  normalised cell viability: 1.02 ± 0.015
[4]
  normalised cell viability: 1.04 ± 0.017
[5]
  normalised cell viability: 1.001 ± 0.0081
[6]
  normalised cell viability: 1 ± 0.011

## CNC(=O)[C@H]1O[C@@H](n2cnc3c(N)ncnc32)[C@H](O)[C@@H]1O [5'-N-Methyl carboxamidoadenosine]
[1]
  normalised cell viability: 0.982 ± 0.02
[2]
  normalised cell viability: 0.972 ± 0.015
[3]
  normalised cell viability: 0.988 ± 0.013
[4]
  normalised cell viability: 0.961 ± 0.0028
[5]
  normalised cell viability: 0.9893 ± 0.0078
[6]
  normalised cell viability: 0.976 ± 0.0053

## O=C(O)/C(=C\c1c(C(=O)O)[nH]c2cc(Cl)cc(Cl)c12)c1ccccc1
[1]
  normalised cell viability: 1.02 ± 0.015
[2]
  normalised cell viability: 1.06 ± 0.017
[3]
  normalised cell viability: 1.017 ± 0.0058
[4]
  normalised cell viability: 1.08 ± 0.081
[5]
  normalised cell viability: 0.995 ± 0.002
[6]
  normalised cell viability: 1.013 ± 0.0058

## C/C=C1\NC(=O)[C@H]2CSSCC/C=C/[C@H](CC(=O)N[C@H](C(C)C)C(=O)N2)OC(=O)[C@H](C(C)C)NC1=O [Romidepsin (FK228, Depsipeptide)]
[1]
  normalised cell viability: 0.00704 ± 0.0021
[2]
  normalised cell viability: 0.000455 ± 0.00053
[3]
  normalised cell viability: 0.00593 ± 0.0021
[4]
  normalised cell viability: 0.000393 ± 0.00068
[5]
  normalised cell viability: 0.00559 ± 0.0012
[6]
  normalised cell viability: 2.1e-05 ± 0.00023

## C/C=C1\NC(=O)[C@H]2CSSCC/C=C/[C@H](CC(=O)N[C@H](C(C)C)C(=O)N2)OC(=O)[C@H](C(C)C)NC1=O [Depsipeptide]
[1]
  normalised cell viability: 6.37e-05 ± 0.001
[2]
  normalised cell viability: 1.05 ± 0.02
[3]
  normalised cell viability: 0.00143 ± 0.00036
[4]
  normalised cell viability: 1.027 ± 0.0058
[5]
  normalised cell viability: 0.00028 ± 0.00044
[6]
  normalised cell viability: 1.01

## C/C=C1\NC(=O)[C@H]2CSSCC/C=C/[C@H](CC(=O)N[C@H](C(C)C)C(=O)N2)OC(=O)[C@H](C(C)C)NC1=O [Romidepsin]
[1]
  normalised cell viability: 1.005 ± 0.0092
[2]
  normalised cell viability: 1.02 ± 0.011
[3]
  normalised cell viability: 1.007 ± 0.0058
[4]
  normalised cell viability: 1.02 ± 0.015
[5]
  normalised cell viability: 0.9903 ± 0.0045
[6]
  normalised cell viability: 0.979 ± 0.019

## O=C(O)C1CCCNC1 (racemic) [(±)-Nipecotic acid]
[1]
  normalised cell viability: 0.9947 ± 0.005
[2]
  normalised cell viability: 1.01 ± 0.014
[3]
  normalised cell viability: 1.02 ± 0.059
[4]
  normalised cell viability: 1.02 ± 0.021
[5]
  normalised cell viability: 1 ± 0.01
[6]
  normalised cell viability: 1.013 ± 0.0058

## CN(C)CCSSCCNC(=O)C1CCN(C(=O)CSc2ccc(Cl)cc2)CC1
[1]
  normalised cell viability: 1.01 ± 0.01
[2]
  normalised cell viability: 1.04 ± 0.015
[3]
  normalised cell viability: 1.027 ± 0.0058
[4]
  normalised cell viability: 1.05 ± 0.01
[5]
  normalised cell viability: 0.9967 ± 0.0035
[6]
  normalised cell viability: 0.9967 ± 0.0042

## N[C@@H](Cc1c[nH]cn1)C(=O)O [L-Histidine hydrochloride]
[1]
  normalised cell viability: 1.017 ± 0.0058
[2]
  normalised cell viability: 0.996 ± 0.012
[3]
  normalised cell viability: 1 ± 0.014
[4]
  normalised cell viability: 1.02 ± 0.01
[5]
  normalised cell viability: 0.9973 ± 0.0038
[6]
  normalised cell viability: 0.9973 ± 0.0046

## O=C(O)c1ccnc(C(=O)O)c1 [2,4-Pyridinedicarboxylic Acid]
[1]
  normalised cell viability: 1 ± 0.022
[2]
  normalised cell viability: 0.999 ± 0.045
[3]
  normalised cell viability: 0.996 ± 0.021
[4]
  normalised cell viability: 1.01 ± 0.024
[5]
  normalised cell viability: 0.996 ± 0.015
[6]
  normalised cell viability: 0.999 ± 0.015

## CN=c1nc(-c2ccccc2)n(-c2ccccc2)s1
[1]
  normalised cell viability: 1.003 ± 0.0058
[2]
  normalised cell viability: 1.04 ± 0.031
[3]
  normalised cell viability: 0.832 ± 0.33
[4]
  normalised cell viability: 1.02 ± 0.01
[5]
  normalised cell viability: 1.01
[6]
  normalised cell viability: 1.017 ± 0.0058

## O=C1Nc2ccc(I)cc2C1=Cc1cc(Br)c(O)c(Br)c1
[1]
  normalised cell viability: 1.047 ± 0.0058
[2]
  normalised cell viability: 1.113 ± 0.0058
[3]
  normalised cell viability: 1.04 ± 0.01
[4]
  normalised cell viability: 1.08 ± 0.021
[5]
  normalised cell viability: 1.02 ± 0.01
[6]
  normalised cell viability: 1.043 ± 0.0058

## Cc1nc(N=Nc2cc([N+](=O)[O-])ccc2Cl)c(COP(=O)(O)O)c(C=O)c1O [MRS 2211 sodium salt hydrate]
[1]
  normalised cell viability: 1.003 ± 0.0061
[2]
  normalised cell viability: 1.023 ± 0.0058
[3]
  normalised cell viability: 0.9933 ± 0.0099
[4]
  normalised cell viability: 0.995 ± 0.036
[5]
  normalised cell viability: 1.01 ± 0.013
[6]
  normalised cell viability: 1.006 ± 0.0075

## Cc1c2oc3c(C)ccc(C(=O)N[C@@H]4C(=O)N[C@H](C(C)C)C(=O)N5CCC[C@H]5C(=O)N(C)CC(=O)N(C)[C@@H](C(C)C)C(=O)O[C@@H]4C)c3nc-2c(C(=O)N[C@@H]2C(=O)N[C@H](C(C)C)C(=O)N3CCC[C@H]3C(=O)N(C)CC(=O)N(C)[C@@H](C(C)C)C(=O)O[C@@H]2C)c(N)c1=O [Dactinomycin]
[1]
  normalised cell viability: 0.0161 ± 0.0015
[2]
  normalised cell viability: 0.0688 ± 0.0039
[3]
  normalised cell viability: 0.0397 ± 0.0056
[4]
  normalised cell viability: 0.183 ± 0.016
[5]
  normalised cell viability: 0.0046 ± 0.00021
[6]
  normalised cell viability: 0.0187 ± 0.0011

Source: the supplement of paper PMC8285479
